Here are results for ten compounds from PubChem BioAssay (Tox21).

Results filed as inconclusive are left out. Activity calls are given as the source filed them. Unless noted, calls follow the shape of the full dose curve.

Assay [1] can be described thus: Nuclear factor erythroid 2-related factor 2/antioxidant responsive element (Nrf2/ARE) small molecule agonists: qHTS cell viability counter screen in human keratinocytes (AID 1919968; active = well fitted curve in the direction sought with a large enough effect in the repeat runs; an effect the other way counts as inactive or inconclusive; also: nearly all actives have a fitted effect of over 55% in size; also: potency is read from the fitted curve at half-maximal effect). In short, it runs like this:
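Cytotoxicity was multiplexed with the Nrf2/ARE luciferase assay in the same wells. Stably transfected HaCaT keratinocytes were treated with test compounds for 23 h at 37 C. Cell viability was then measured by CellTiter-Fluor fluorescence.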
(qHTS replaces the single test concentration by a dilution series.)

The nature of assay [2]: Nuclear factor erythroid 2-related factor 2/antioxidant responsive element (Nrf2/ARE) small molecule agonists: luciferase reporter gene qHTS assay in human keratinocytes (AID 1919969). Also: nearly all actives have a fitted effect of over 35% in size. Also: potency is read from the fitted curve at half-maximal effect. On the technique in general: In a reporter assay the amount or activity of a reporter protein is the signal.
The target in assay [3] is KiSS-1 receptor (Homo sapiens) (UniProt Q969F8). In words: Human kisspeptin (KISS1R) small molecule agonists, calcium flux assay in KISS1R-HEK293 cells (AID 1920064; active = well fitted curve in the direction sought with a large enough effect in the repeat runs; an effect the other way counts as inactive or inconclusive). In short, it runs like this: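 Agonist activity is monitored as intracellular calcium rise in engineered HEK293 cells carrying human KISS1R. Cells are dye-loaded for 1 h at 37 C before compound addition, and fluorescence is recorded for 3 min.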
Sequence of KiSS-1 receptor (Homo sapiens) (Q969F8 whole entry, looked up): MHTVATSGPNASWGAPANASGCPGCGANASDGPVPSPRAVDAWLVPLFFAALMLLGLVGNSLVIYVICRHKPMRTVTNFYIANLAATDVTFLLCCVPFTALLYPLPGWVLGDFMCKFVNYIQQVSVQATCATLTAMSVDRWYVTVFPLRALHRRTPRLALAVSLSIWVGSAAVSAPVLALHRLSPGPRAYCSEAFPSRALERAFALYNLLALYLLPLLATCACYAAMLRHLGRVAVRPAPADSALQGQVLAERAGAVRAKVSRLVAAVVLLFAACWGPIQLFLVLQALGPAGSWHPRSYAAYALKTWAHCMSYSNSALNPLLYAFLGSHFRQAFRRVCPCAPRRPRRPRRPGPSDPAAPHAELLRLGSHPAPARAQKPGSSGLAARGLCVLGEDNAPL

Assay [4] can be described thus: G protein-coupled receptor (GPCR) small molecule agonists, calcium flux assay: HEK293 wild type cell line counter screen (AID 1920065). In short, it runs like this: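 Seed cells, incubate 18 h (37 C, 5% CO2); add calcium dye, 1 h at 37 C; pin-transfer compounds, ATP control or DMSO; read fluorescence 480/540 nm each second for 3 min.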
(In general: Calcium assays in cells follow changes in intracellular calcium, usually with a dye or a luminescent sensor.)

The nature of assay [5]: p53 small molecule agonists, cell-based qHTS assay with human liver microsomes (AID 1963577).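 Also: p53 response element beta-lactamase reporter cells with liver microsomes plus NADPH.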 In short, it runs like this: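 With metabolic activation: human liver microsomes (0.5 mg/mL final) plus NADPH (0.5 mg/mL final) added alongside compounds to p53RE-bla cells; 16 h 37 C exposure; beta-lactamase read by LiveBLAzer fluorescence.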
Assay [6] is described as follows: p53 small molecule agonists, cell-based qHTS assay with rat liver microsomes (AID 1963578). In short, it runs like this: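 Metabolic activation by rat liver microsomes and NADPH, each 0.5 mg/mL final, added right after compounds to p53RE-bla reporter cells (4,000/well, plated 5 h earlier). 16 h at 37 C, then LiveBLAzer substrate for 2 h at room temperature in the dark; fluorescence read-out.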

The nature of assay [7]: p53 small molecule agonists, cell-based qHTS assay with human liver microsomes: qHTS cell viability counter screen (AID 1963579). Also: nearly all actives have a fitted effect of over 45% in size. Also: potency is read from the fitted curve at half-maximal effect. In short, it runs like this:
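Metabolic activation used human liver microsomes and NADPH, both 0.5 mg/mL final, over 16 hours at 37 C on p53RE-bla cells (4,000/well). Cytotoxicity measured by CellTiter-Glo luminescence, 30 min at room temperature.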

Assay [8] can be described thus: p53 small molecule agonists, cell-based qHTS assay: qHTS cell viability counter screen (AID 1963581). Also: nearly all actives have a fitted effect of over 45% in size. Also: potency is read from the fitted curve at half-maximal effect. In short, it runs like this: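 Viability was counter-screened in parallel with the p53 agonist reporter by measuring intracellular ATP luminescence in the same HCT-116 p53RE-bla wells after 16 h compound treatment at 37 C.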
For assay [9], the target named is 5-hydroxytryptamine receptor 2A (Homo sapiens) (UniProt P28223). Briefly: 5-hydroxytryptamine receptor 2A (HTR2A) small molecule antagonists, cell-based qHTS assay (AID 1963586). Also: nearly all actives have a fitted effect of over 45% in size. In short, it runs like this:
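CHO cells stably expressing human HTR2A were plated for 18 h at 37 C, then loaded with calcium dye for 1 h. Compounds were preincubated 5 min at room temperature before DOI (4 nM solution) was added. Kinetic fluorescence was read for 3 min.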

The target is the same in assay [10]. Briefly: 5-hydroxytryptamine receptor 2A (HTR2A) small molecule agonists, cell-based qHTS assay (AID 1963587). Also: nearly all actives have a fitted effect of over 30% in size. Also: potency is read from the fitted curve at half-maximal effect. In short, it runs like this: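 CHO cells stably expressing human HTR2A, plated 18 h, loaded with calcium dye 1 h at 37 C. Agonist mode: compounds added and intracellular calcium fluorescence recorded kinetically for 2 min at 1 sec intervals.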
Assay [11] concerns the target Muscarinic acetylcholine receptor M1 (Homo sapiens) (UniProt P11229). In words: Cholinergic receptor muscarinic 1 (CHRM1) small molecule agonists, cell-based qHTS assay (AID 1963589). Also: nearly all actives have a fitted effect of over 35% in size. In short, it runs like this:
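Cells were plated and incubated 18 h at 37 C/5% CO2, loaded with calcium dye for 1 h at 37 C, then treated with compounds in DMSO. Fluorescence was recorded kinetically at 1 sec intervals.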

In assay [12] the target is D(2) dopamine receptor (Homo sapiens) (UniProt P14416). In words: Dopamine D2 receptor (DRD2) small molecule agonists, cell-based qHTS assay (AID 1963594). Also: nearly all actives have a fitted effect of over 35% in size. In short, it runs like this:
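HEK293 cells stably expressing human DRD2, pre-treated with PDE inhibitor Ro20-1724 (0.1 mM final) and compound 10 min at room temperature, then stimulated with NKH477 (200nM […]) for 30 min. cAMP read by HTRF (665/620 nm).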

Assay [13] shares this target. In words: Dopamine D2 receptor (DRD2) small molecule antagonists, cell-based qHTS assay (AID 1963595; active = well fitted inhibition curve with a large enough effect in the signal ratio in the repeat runs, with a control signal flat; the % refers to the signal ratio; also: potency is read from the fitted curve at half-maximal effect). In short, it runs like this:
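HTRF cAMP read-out at 665 and 620 nm emission (340 nm excitation). Antagonist mode: compounds were tested against 12 nM quinpirole in DRD2-HEK293 cells, with 200 nM NKH477 raising cAMP and 0.1 mM Ro20-1724 blocking its breakdown.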

Assay [14] can be described thus: p53 small molecule agonists, cell-based qHTS assay with rat liver microsomes: qHTS cell viability counter screen (AID 1963580). Also: nearly all actives have a fitted effect of over 45% in size. In short, it runs like this: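 After the beta-lactamase ratio was read, CellTiter-Glo was added to the same wells and luminescence measured at 30 min; cells had been treated 16 h at 37 C with compounds, rat liver microsomes and NADPH (0.5 mg/mL final each).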

Assay [15] in a line: p53 small molecule agonists, cell-based qHTS assay (AID 1963582; active = well fitted activation curve with a large enough effect in the signal ratio in the repeat runs, not every such curve was filed as active; the % refers to the signal ratio). In short, it runs like this:
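Cells carrying a p53-responsive bla reporter are treated with test compounds for 16 h at 37 C; beta-lactamase activity is then detected with LiveBLAzer B/G FRET substrate after 2 h at room temperature.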

Assay [16] concerns the target Muscarinic acetylcholine receptor M1 (Homo sapiens) (UniProt P11229). In words: Cholinergic receptor muscarinic 1 (CHRM1) small molecule antagonists, cell-based qHTS assay (AID 1963588). Also: nearly all actives have a fitted effect of over 40% in size. Also: potency is read from the fitted curve at half-maximal effect. In short, it runs like this: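 Compounds were tested at 15 concentrations in three independent runs. Dye-loaded CHRM1-CHO cells were exposed 5 min at room temperature before stimulation by acetylcholine added at 50nM. Intracellular calcium was read kinetically on FDSS for 3 min.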

The target of assay [17] is Beta-2 adrenergic receptor (Homo sapiens) (UniProt P07550). In words: Adrenergic beta2 receptor (ADRB2) small molecule antagonists, cell-based qHTS assay (AID 1963592). Also: series mostly up to about 92 µM; nearly all actives have a fitted effect of over 50% in size. In short, it runs like this:
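Assay format: CHO-ADRB2 cells, 18-20hr seeding at 37C/5% CO2, then compound plus 1nM isoproterenol agonist mix for 0.5hr RT. Homogeneous time-resolved fluorescence cAMP detection after 1hr, expressed as 665/615 nm ratio.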

Assay [18] is described as follows: cAMP Responsive Elements (CRE) small molecule agonists, cell-based qHTS assay (AID 1963590). In short, it runs like this:
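Cells carrying a CRE-driven beta-lactamase reporter (HEK 293T) are seeded, incubated overnight (18 h), and treated with test compounds for 3 h at 37 C; reporter activity is then detected with a FRET substrate after 2 h at room temperature.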

Assay [19] can be described thus: cAMP Responsive Elements (CRE) small molecule antagonists, cell-based qHTS assay (AID 1963591; active = well fitted inhibition curve with a large enough effect in the signal ratio in the repeat runs, not every such curve was filed as active; the % refers to the signal ratio). In short, it runs like this: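 Cells (CRE-bla HEK 293T, DMEM with 10% dialyzed FBS and 25 mM HEPES) are seeded and incubated 18 h. Compounds are added with NKH477 agonist at 0.25 uM final for 3 h, then FRET substrate for 2 h.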
Assay [20] deals with Beta-2 adrenergic receptor (Homo sapiens) (UniProt P07550). In words: Adrenergic beta2 receptor (ADRB2) small molecule agonists, cell-based qHTS assay (AID 1963593).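 Also: CHO cells stably overexpressing human ADRB2.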 In short, it runs like this:
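CHO cells stably over-expressing ADRB2 were plated overnight at 37C, then dosed with compounds plus a stimulation mix containing 100uM IBMX and 25uM Ro-20-1724 for 0.5hr at room temperature. cAMP was measured by HTRF competition, 1hr.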

Sequence of 5-hydroxytryptamine receptor 2A (Homo sapiens) (P28223 whole entry, looked up): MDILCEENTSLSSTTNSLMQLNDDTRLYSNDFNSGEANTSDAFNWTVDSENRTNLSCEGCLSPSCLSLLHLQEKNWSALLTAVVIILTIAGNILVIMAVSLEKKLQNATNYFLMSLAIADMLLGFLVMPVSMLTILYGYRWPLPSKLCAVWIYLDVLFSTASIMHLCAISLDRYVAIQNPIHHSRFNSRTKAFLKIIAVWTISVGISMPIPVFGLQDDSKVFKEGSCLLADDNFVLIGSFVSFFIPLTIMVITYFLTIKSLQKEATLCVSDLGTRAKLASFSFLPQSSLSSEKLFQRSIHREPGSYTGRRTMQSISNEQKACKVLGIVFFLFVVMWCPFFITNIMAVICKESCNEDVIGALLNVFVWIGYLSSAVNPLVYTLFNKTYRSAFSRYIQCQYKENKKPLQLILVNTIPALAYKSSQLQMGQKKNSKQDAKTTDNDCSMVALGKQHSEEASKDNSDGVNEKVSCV
Sequence of Muscarinic acetylcholine receptor M1 (Homo sapiens) (P11229 whole entry, looked up): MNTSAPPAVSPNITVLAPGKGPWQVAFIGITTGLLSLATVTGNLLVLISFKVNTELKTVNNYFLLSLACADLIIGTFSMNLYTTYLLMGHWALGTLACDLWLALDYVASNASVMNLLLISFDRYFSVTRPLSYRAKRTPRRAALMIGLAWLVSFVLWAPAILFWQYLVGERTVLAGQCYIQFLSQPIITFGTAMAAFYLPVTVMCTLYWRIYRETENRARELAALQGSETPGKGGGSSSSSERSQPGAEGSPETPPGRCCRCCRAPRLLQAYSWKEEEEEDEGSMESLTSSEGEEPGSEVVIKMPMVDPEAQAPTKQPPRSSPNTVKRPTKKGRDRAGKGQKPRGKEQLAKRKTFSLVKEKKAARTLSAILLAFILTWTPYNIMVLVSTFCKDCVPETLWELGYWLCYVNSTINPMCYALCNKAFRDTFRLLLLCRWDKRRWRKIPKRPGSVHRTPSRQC
Sequence of D(2) dopamine receptor (Homo sapiens) (P14416 whole entry, looked up): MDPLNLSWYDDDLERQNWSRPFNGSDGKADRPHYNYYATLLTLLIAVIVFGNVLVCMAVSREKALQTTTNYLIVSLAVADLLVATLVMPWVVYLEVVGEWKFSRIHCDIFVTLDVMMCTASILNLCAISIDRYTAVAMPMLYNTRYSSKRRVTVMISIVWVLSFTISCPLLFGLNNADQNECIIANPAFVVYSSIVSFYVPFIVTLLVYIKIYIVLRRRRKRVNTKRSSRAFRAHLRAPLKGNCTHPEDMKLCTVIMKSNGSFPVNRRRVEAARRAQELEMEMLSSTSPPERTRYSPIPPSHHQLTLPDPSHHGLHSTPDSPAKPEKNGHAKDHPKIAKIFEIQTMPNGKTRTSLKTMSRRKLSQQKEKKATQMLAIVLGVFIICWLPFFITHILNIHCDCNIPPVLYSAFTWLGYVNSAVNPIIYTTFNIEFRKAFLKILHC
Sequence of Beta-2 adrenergic receptor (Homo sapiens) (P07550 whole entry, looked up): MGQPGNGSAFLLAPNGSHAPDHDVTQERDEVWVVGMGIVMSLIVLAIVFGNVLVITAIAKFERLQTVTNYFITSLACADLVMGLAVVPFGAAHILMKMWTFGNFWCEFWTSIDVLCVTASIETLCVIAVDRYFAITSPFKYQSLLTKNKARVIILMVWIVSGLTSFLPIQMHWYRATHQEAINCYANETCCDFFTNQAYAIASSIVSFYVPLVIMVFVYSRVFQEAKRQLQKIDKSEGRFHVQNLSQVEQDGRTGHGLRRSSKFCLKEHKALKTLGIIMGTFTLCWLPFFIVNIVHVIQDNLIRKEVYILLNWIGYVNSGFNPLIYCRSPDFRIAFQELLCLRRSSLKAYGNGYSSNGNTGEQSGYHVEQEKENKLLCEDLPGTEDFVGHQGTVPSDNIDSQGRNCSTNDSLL

Take `CCCCCCCCCCCCCCCCCC[N+](C)(C)C`: the Potency in [1] was 61.3 µM (active); in assay [7], 40.9 µM (active); in [8] it was 16.3 µM (active); in assay [10], 34.8 µM (active). Further, the Potency entry in assay [2], in assay [3], in assay [4], in assay [5], in assay [6] and in [9] was “inactive” in each case. The Potency result in [11], in assay [12] and in assay [13] was “inactive” throughout.
On to `Cc1cc(C)c(/C=C2\C(=O)Nc3ccccc32)[nH]1`, for which the Potency entry in [1], in assay [2], in assay [3], in [4], in [5] and in assay [6] was “inactive” each time. In addition, the Potency result in assay [7], in assay [14], in assay [8], in assay [15], in assay [9] and in [16] was “inactive” throughout. The Potency result in assay [11], in [12] and in [13] was “inactive” each time. Further, in assay [10], the Potency was 21.3 µM (active).
On to `CC(C(O)c1ccccc1)N(C)CCOC(c1ccccc1)c1ccccc1` (stereo not drawn), for which the Potency in assay [1] was 18.8 µM (active); in assay [10] it was 23.9 µM (active); in assay [16], 1.16 µM (active). In addition, the Potency result in assay [2], in [3], in assay [4], in [5], in assay [6] and in assay [7] was “inactive” throughout. In addition, the Potency result in [14], in assay [8], in assay [11], in [12] and in assay [13] was “inactive” throughout.
Regarding `CC1(C)CCC(C)(C)c2cc(C(=O)Nc3ccc(C(=O)O)cc3)ccc21`, the Potency result in assay [1], in assay [2], in [3], in [4], in [5] and in assay [6] was “inactive” each time. For the same compound, the Potency result in assay [11], in [17] and in [12] was “inactive” each time.
In the case of `Cc1ccccc1N=C(N)N=C(N)N`, the Potency entry in assay [1], in assay [2], in assay [7], in assay [14], in assay [8] and in assay [9] was “inactive” throughout. In addition, the Potency entry in assay [10], in assay [16], in assay [11], in assay [18], in assay [19] and in [17] was “inactive” throughout. Besides, the Potency entry in [20], in [12] and in [13] was “inactive” each time.
In the case of `O=C1C=CC(=O)N1c1cccc(N2C(=O)C=CC2=O)c1`, the Potency is 54.5 µM (active) in assay [1], 4.86 µM (active) in assay [2] and 40.8 µM (active) in assay [7]. Also, the Potency entry in assay [3], in assay [4], in assay [5], in [6], in [15] and in [9] was “inactive” each time. In addition, the Potency result in [16] and in assay [11] was “inactive” throughout.
On to `CCOCN(C(=O)CS(=O)(=O)O)c1c(C)cccc1CC`, for which the Potency result in assay [1], in [2], in [3], in assay [4], in [5] and in [7] was “inactive” in each case. Further, the Potency result in assay [14], in assay [8], in assay [15], in [11], in assay [18] and in assay [19] was “inactive” in each case. The Potency result in [17], in assay [12] and in [13] was “inactive” each time.
`O=C1C=CC(=O)N1c1ccc(Cc2ccc(N3C(=O)C=CC3=O)cc2)cc1`: the Potency in assay [1] is 27.3 µM (active); in assay [2], 9.69 µM (active); in assay [7] it was 16.2 µM (active); in assay [10], 43.6 µM (active); in assay [13] it was 4.33 µM (active). In addition, the Potency result in [3], in assay [4], in assay [5] and in assay [6] was “inactive” throughout.
`Cc1cc2c(C(C)C)c(O)c(O)c(C=O)c2c(O)c1-c1c(C)cc2c(C(C)C)c(O)c(O)c(C=O)c2c1O`: the Potency was 10.6 µM (active) in assay [1], 17.8 µM (active) in [7] and 11.2 µM (active) in [8]. Further, the Potency entry in assay [2], in assay [3], in [4], in assay [5], in assay [6] and in [16] was “inactive” in each case. The Potency entry in assay [11], in assay [17] and in assay [12] was “inactive” in each case.
As to `CCCCCCOC(=O)NC(=N)c1ccc(NCc2nc3cc(C(=O)N(CCC(=O)OCC)c4ccccn4)ccc3n2C)cc1`, the Potency entry in assay [1], in assay [2], in assay [3], in [4], in [5] and in assay [6] was “inactive” in each case. The Potency entry in assay [7], in assay [14], in assay [10], in assay [16], in [11] and in assay [17] was “inactive” throughout. The Potency result in assay [20] and in assay [12] was “inactive” in each case.
